Data taken from PubChem BioAssay (EPA / NIEHS).
The source made the active and inactive calls. How the source made its calls: active means hit-call score of the fitted dose curve at least 0.9, where 1 is the maximum; inactive means score below 0.9.

Experiments:
Settings in all cases: mRNA level, 48 h; actives raise or lower the signal
CYP2C8 (gene 1558) = experiment: LTEA_HepaRG_CYP2C8: Life Technologies and Expression Analysis (LTEA) Assay for CYP2C8 using HepaRG (AID 2283483)
Summary of the method: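 Differentiated HepaRG cells in serum-free induction medium exposed 48 h in duplicate to 8 half-log concentrations from 100 uM in 0.5% DMSO. CYP2C8 mRNA by qRT-PCR normalized to ACTB, GAPDH, POLR2A; bidirectional fit versus DMSO.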

CYP2C9 (gene 1559) = experiment: LTEA_HepaRG_CYP2C9: Life Technologies and Expression Analysis (LTEA) Assay for CYP2C9 using HepaRG (AID 2283484)
Summary of the method: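 Differentiated human HepaRG cells in serum-free induction medium were exposed 48 h to chemicals in 8-point half-log series from 100 uM (0.5% DMSO), in duplicate. CYP2C9 mRNA was measured by qRT-PCR, normalized to ACTB/GAPDH/POLR2A, with bidirectional fitting versus DMSO.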

CYP2E1 (gene 1571) = experiment: LTEA_HepaRG_CYP2E1: Life Technologies and Expression Analysis (LTEA) Assay for CYP2E1 using HepaRG (AID 2283485)
Summary of the method: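 HepaRG cells in serum-free induction medium exposed 48 h to test chemicals, 8 half-log concentrations up to 100 uM in 0.5% DMSO, duplicate. CYP2E1 mRNA by qRT-PCR, normalized to ACTB, GAPDH, POLR2A; bidirectional fit versus DMSO.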

CYP4A11 (gene 1579) = experiment: LTEA_HepaRG_CYP4A11: Life Technologies and Expression Analysis (LTEA) Assay for CYP4A11 using HepaRG (AID 2283486)
Summary of the method: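 HepaRG, 48 h chem exposure, 8 conc (100 uM top, half-log), 0.5% DMSO vehicle; qRT-PCR readout, housekeeping-gene normalized; bidirectional curve fit vs DMSO baseline.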

[1] = read-out: Cytochrome P450 3A4 (Homo sapiens) (UniProt P08684); experiment: LTEA_HepaRG_CYP3A4: Life Technologies and Expression Analysis (LTEA) Assay for CYP3A4 using HepaRG (AID 2283487)
Summary of the method: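 Differentiated HepaRG cells, plated 48 h, then dosed 48 h in serum-free induction medium with 0.5% DMSO, 8 half-log concentrations up to 100 uM, duplicate. CYP3A4 mRNA by qRT-PCR, normalized to ACTB/GAPDH/POLR2A; bidirectional fit versus DMSO.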

[2] = read-out: DNA damage-inducible transcript 3 (DDIT3), DDIT3 (gene 1649); experiment: LTEA_HepaRG_DDIT3: Life Technologies and Expression Analysis (LTEA) Assay for DNA damage-inducible transcript 3 (DDIT3) using HepaRG (AID 2283488)
Summary of the method: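 Differentiated human HepaRG cells in serum-free induction medium were exposed in duplicate for 48 h to 8 concentrations (top 100 uM, half-log steps, 0.5% DMSO). DDIT3 mRNA measured by TaqMan qRT-PCR, normalized to ACTB/GAPDH/POLR2A; bidirectional fit versus DMSO.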

[3] = read-out: Pro-epidermal growth factor (Homo sapiens) (UniProt P01133); experiment: LTEA_HepaRG_EGF: Life Technologies and Expression Analysis (LTEA) Assay for Epidermal growth factor (EGF) using HepaRG (AID 2283489)
Summary of the method: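 HepaRG, 48 h dosing, 100 uM top, half-log x8, 0.5% DMSO. Readout: TaqMan qRT-PCR (Fluidigm array), housekeeping-normalized. Gain or loss of signal fit vs DMSO.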

[4] = read-out: Early growth response protein 1 (EGR1) transcription factor, EGR1 (gene 1958); experiment: LTEA_HepaRG_EGR1: Life Technologies and Expression Analysis (LTEA) Assay for Early growth response protein 1 (EGR1) transcription factor using HepaRG (AID 2283490)
Summary of the method: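 Differentiated HepaRG cells in serum-free induction medium exposed 48 hours, duplicate, to 8 half-log concentrations up to 100 uM in 0.5% DMSO. EGR1 mRNA measured by TaqMan qRT-PCR, normalized to ACTB, GAPDH, POLR2A; bidirectional fit versus DMSO.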

[5] = read-out: Ezrin (EZR), EZR (gene 7430); experiment: LTEA_HepaRG_EZR: Life Technologies and Expression Analysis (LTEA) Assay for Ezrin (EZR) using HepaRG (AID 2283491)
Summary of the method: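 EZR transcript levels came from Fluidigm qRT-PCR and were normalized to three housekeeping genes after 48 h chemical exposure of HepaRG cells. Dosing used an 8-point half-log series with a 100 uM top concentration in 0.5% DMSO, tested in duplicate; both directions were fitted versus vehicle.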

[6] = read-out: Cytochrome P450 3A7 (Homo sapiens) (UniProt P24462); experiment: LTEA_HepaRG_CYP3A7: Life Technologies and Expression Analysis (LTEA) Assay for CYP3A7 using HepaRG (AID 2283492)
Summary of the method: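 Human HepaRG liver cells, 48 h post-plating, switched to serum-free induction medium and exposed in duplicate for 48 h. Dosing: 100 uM top, half-log dilutions, 8 points, 0.5% DMSO vehicle. Read-out: CYP3A7 mRNA, gain or loss fitted against DMSO baseline.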

CYP3A5 (gene 1577) = experiment: LTEA_HepaRG_CYP3A5: Life Technologies and Expression Analysis (LTEA) Assay for CYP3A5 using HepaRG (AID 2283493)
Summary of the method: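 Differentiated HepaRG cells in serum-free induction medium were dosed 48 h with test chemicals (8-point half-log series, top 100 uM, 0.5% DMSO, duplicate). CYP3A5 mRNA measured by qRT-PCR, normalized to ACTB, GAPDH, POLR2A; bidirectional fit versus DMSO.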

[7] = read-out: Fatty Acid-Binding Protein 1 (FABP1), FABP1 (gene 2168); experiment: LTEA_HepaRG_FABP1: Life Technologies and Expression Analysis (LTEA) Assay for Fatty Acid-Binding Protein 1 (FABP1) using HepaRG (AID 2283494)
Summary of the method: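 Differentiated human HepaRG cells exposed 48 h in serum-free induction medium to eight half-log concentrations up to 100 uM (0.5% DMSO), duplicate. FABP1 mRNA by qRT-PCR, normalised to ACTB, GAPDH, POLR2A; bidirectional fitting against DMSO.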

[8] = read-out: Cytochrome P450 7A1 (Homo sapiens) (UniProt P22680); experiment: LTEA_HepaRG_CYP7A1: Life Technologies and Expression Analysis (LTEA) Assay for Cytochrome P450 7A1 (CYP7A1) using HepaRG (AID 2283496)
Summary of the method: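 Gene expression endpoint in human HepaRG liver cells treated for 48 h with test chemicals (up to 100 uM, 0.5% DMSO). Values come from bidirectional concentration-response fitting versus DMSO.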

[9] = read-out: Glutathione S-Transferase (GSTA2), GSTA2 (gene 2939); experiment: LTEA_HepaRG_GSTA2: Life Technologies and Expression Analysis (LTEA) Assay for Glutathione S-Transferase (GSTA2) using HepaRG (AID 2283497)
Summary of the method: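 Differentiated human HepaRG cells were exposed in duplicate for 48 h in serum-free induction medium, 8 points from 100 uM top in half-log steps, 0.5% DMSO. GSTA2 mRNA was measured by TaqMan qRT-PCR, normalized to ACTB, GAPDH and POLR2A; bidirectional fit versus DMSO.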

[10] = read-out: growth arrest and DNA damage 45 (GADD45G), GADD45G (gene 10912); experiment: LTEA_HepaRG_GADD45G: Life Technologies and Expression Analysis (LTEA) Assay for growth arrest and DNA damage 45 (GADD45G) using HepaRG (AID 2283499)
Summary of the method: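 Gain or loss of GADD45G mRNA, quantified by TaqMan qRT-PCR against three housekeeping genes, is fitted in both directions relative to 0.5% DMSO. Human HepaRG cultures receive test chemical for 48 h at up to 100 uM.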

[11] = read-out: Glutamate-cysteine ligase regulatory (GCLM), GCLM (gene 2730); experiment: LTEA_HepaRG_GCLM: Life Technologies and Expression Analysis (LTEA) Assay for Glutamate-cysteine ligase regulatory (GCLM) using HepaRG (AID 2283500)
Summary of the method: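 Differentiated human HepaRG cells exposed 48 h in serum-free induction medium to 8-point half-log concentrations (top 100 uM, 0.5% DMSO), in duplicate. GCLM mRNA quantified by qRT-PCR, normalized to ACTB, GAPDH, POLR2A; bidirectional fitting versus DMSO.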

[12] = read-out: Heat shock 70 kDa protein 1 (HSPA1A), gene 3303; experiment: LTEA_HepaRG_HSPA1A: Life Technologies and Expression Analysis (LTEA) Assay for Heat shock 70 kDa protein 1 (HSPA1A) using HepaRG (AID 2283502)
Summary of the method: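 Differentiated human HepaRG cells in serum-free induction medium were exposed in duplicate for 48 h to eight concentrations (top 100 uM, half-log steps, 0.5% DMSO). HSPA1A mRNA was quantified by qRT-PCR, normalized to ACTB, GAPDH and POLR2A, and fitted bidirectionally against DMSO.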

[13] = read-out: Glutathione S-transferase M3 (GSTM3), GSTM3 (gene 2947); experiment: LTEA_HepaRG_GSTM3: Life Technologies and Expression Analysis (LTEA) Assay for Glutathione S-transferase M3 (GSTM3) using HepaRG (AID 2283501)
Summary of the method: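 HepaRG, plated 48 h, then serum-free induction medium; test chemical 48 h, duplicate; 100 uM top, half-log x8, 0.5% DMSO. Read-out: GSTM3 mRNA (TaqMan qRT-PCR, Fluidigm array). Bidirectional fit vs DMSO.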

[14] = read-out: Glutamate-cysteine ligase catalytic (GCLC), GCLC (gene 2729); experiment: LTEA_HepaRG_GCLC: Life Technologies and Expression Analysis (LTEA) Assay for Glutamate-cysteine ligase catalytic (GCLC) using HepaRG (AID 2283498)
Summary of the method: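 Differentiated HepaRG cells exposed 48 h in serum-free induction medium, eight-point half-log series topping at 100 uM in 0.5% DMSO, duplicates. GCLC mRNA by qRT-PCR normalized to ACTB, GAPDH and POLR2A, fitted bidirectionally versus DMSO.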

[15] = read-out: Cytochrome P450 4A22 (Homo sapiens) (UniProt Q5TCH4); experiment: LTEA_HepaRG_CYP4A22: Life Technologies and Expression Analysis (LTEA) Assay for Cytochrome P450 4A22 (CYP4A22) using HepaRG (AID 2283495)
Summary of the method: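 Readout is CYP4A22 transcript induction or loss, quantified by qRT-PCR and normalized to ACTB, GAPDH and POLR2A. Human HepaRG cells receive test chemicals for 48 h at eight half-log concentrations from 100 uM in 0.5% DMSO.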

Measured: AC50

Chain of Cytochrome P450 3A4 (Homo sapiens) (P08684 whole entry, looked up): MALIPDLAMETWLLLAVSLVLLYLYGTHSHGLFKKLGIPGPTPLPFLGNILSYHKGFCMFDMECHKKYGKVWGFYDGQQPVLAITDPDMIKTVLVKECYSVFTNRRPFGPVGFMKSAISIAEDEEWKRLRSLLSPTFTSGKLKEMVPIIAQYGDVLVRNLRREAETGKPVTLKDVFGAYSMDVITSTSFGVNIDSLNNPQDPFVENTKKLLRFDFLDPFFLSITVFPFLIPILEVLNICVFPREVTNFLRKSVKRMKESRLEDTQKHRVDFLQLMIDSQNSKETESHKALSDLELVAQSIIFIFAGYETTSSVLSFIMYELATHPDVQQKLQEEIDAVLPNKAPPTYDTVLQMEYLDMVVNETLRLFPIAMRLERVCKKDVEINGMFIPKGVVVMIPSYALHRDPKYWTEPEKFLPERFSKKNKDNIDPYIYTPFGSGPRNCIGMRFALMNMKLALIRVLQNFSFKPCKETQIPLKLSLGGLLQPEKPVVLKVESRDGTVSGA
Chain of Cytochrome P450 3A7 (Homo sapiens) (P24462 whole entry, looked up): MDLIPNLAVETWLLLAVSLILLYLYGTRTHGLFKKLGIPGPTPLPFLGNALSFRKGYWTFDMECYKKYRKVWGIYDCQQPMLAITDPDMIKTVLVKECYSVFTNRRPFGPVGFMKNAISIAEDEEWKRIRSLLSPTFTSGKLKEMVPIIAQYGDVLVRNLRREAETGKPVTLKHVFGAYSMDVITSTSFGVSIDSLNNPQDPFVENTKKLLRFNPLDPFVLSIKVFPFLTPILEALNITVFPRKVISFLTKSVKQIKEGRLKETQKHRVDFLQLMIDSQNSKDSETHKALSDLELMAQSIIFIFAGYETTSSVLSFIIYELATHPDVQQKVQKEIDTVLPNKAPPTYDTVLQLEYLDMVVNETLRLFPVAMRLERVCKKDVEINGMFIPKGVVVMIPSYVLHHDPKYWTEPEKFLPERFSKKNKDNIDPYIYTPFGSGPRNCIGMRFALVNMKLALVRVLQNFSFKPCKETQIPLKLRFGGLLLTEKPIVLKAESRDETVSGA

CC(C1CC1)C(O)(Cn1cncn1)c1ccc(Cl)cc1 (centres undefined)
active: CYP2C8 (gene 1558) 0.327 µM | CYP2E1 (gene 1571) 49.5 µM | CYP4A11 (gene 1579) 49.8 µM | [1] 3.9 µM | [2] 72.3 µM | [6] 2.25 µM | [7] 12.5 µM | [8] 18.8 µM | [9] 76.7 µM
inactive: CYP2C9 (gene 1559) | [3] | [4] | [5] | CYP3A5 (gene 1577) | [10] | [11] | [12]

CCOP(=S)(OCC)Oc1ccc([N+](=O)[O-])cc1
active: CYP2E1 (gene 1571) 7.92 µM | [1] 8.92 µM | [6] 6.02 µM | [8] 1.78 µM
not listed: CYP3A5 (gene 1577) | [14] | [15]
inactive: all other assays above

C#CCC1=C(C)C(OC(=O)C2C(C=C(C)C)C2(C)C)CC1=O (centres undefined)
active: CYP2E1 (gene 1571) 73.3 µM | CYP4A11 (gene 1579) 49.8 µM | [3] 11.1 µM | [4] 49.8 µM | [7] 49.8 µM
not listed: CYP3A5 (gene 1577) | [13] | [15]
inactive: all other assays above

CCOP(=S)(OCC)Oc1cc(C)nc(C(C)C)n1
active: CYP2E1 (gene 1571) 9.92 µM
not listed: [1] | [14]
inactive: all other assays above
